Test results from PubChem BioAssay.
Calls of active or inactive are those of the source.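 Rule for the calls, unless noted: active = compound raises GLP1 secretion from the human gut endocrine cells, with no numeric limit stated; inactive = the rest.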

Columns and labels:
[1] = Wnt pathway potentiators raising nuclear beta-catenin – imaging, WNT3A-conditioned medium, mouse C2C12, NPC library, primary screen (AID 1117326; in the data active = nuclear beta-catenin stimulation mostly above about 4.2%, no sharp cut-off; inactive = mostly below about 10%; note: reference of the scale not given here); details: stronger effect = higher value
[2] = stimulators of insulin release from INS-1E, primary screen, cell-based, 5 mM glucose, NPC library (AID 1117329;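 active = compound raises insulin release from rat beta cells at 5 mM glucose, no numeric limit stated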; note: reference of the scale not given here); details: rat INS-1E insulin secretion, at 10 µM, stronger effect = higher value
[3] = growth inhibition of GSK3B-pretreated HCT116 cells – cell-based, CellTiter-Glo, 0.2 to 20 µM (AID 1117336;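 active = compounds lowering colon cancer cell viability after pretreatment blocking the GSK3B kinase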); details: HCT116 viability after GSK3B inhibitor, at 20 µM, stronger effect = higher value
[4] = inhibition of endothelial tube formation, primary screen, imaging, VEGF stimulated, CD31 staining, tube area, NPC library (AID 1117340;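 active = compound that reduces growth-factor-driven endothelial tube area in a mixed cell culture, no cutoff stated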); details: VEGF-stimulated ADSC/ECFC co-culture, at 10 µM, stronger effect = higher value
[5] = GLP1 release stimulators, primary, NCI-H716, NPC library (AID 1117341); details: NCI-H716 cells, at 10 µM, stronger effect = higher value; note: reference of the scale not given here
[6] = HCT116 colon cancer cell growth inhibition, primary screen, CellTiter-Glo luminescence, NPC library (AID 1117342;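 active = compounds that lower survival of HCT116 colon cancer cells in the luminescence readout, no numeric limit stated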); details: at 20 µM (top of the series)
[7] = reduced SW480 viability measured with CellTiter-Glo, NPC library, primary (AID 1117343;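 active = compounds that lower viability of the colon cancer cells in the luminescence readout, with no numeric limit stated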); details: CellTiter-Glo luminescence; at 20 µM (top of the series)
[8] = NPC library primary testing for decreased DLD-1 cell viability via CellTiter-Glo (AID 1117346;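 active = compounds that lower survival of DLD-1 colon cancer cells in the luminescence readout, no cutoff given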); details: DLD-1 viability, CellTiter-Glo luminescence; at 20 µM (top of the series)

| SMILES | nuclear beta-catenin stimulation ([1]; at 10 µM) | nuclear beta-catenin stimulation ([1]; stimulation, at 2 µM) | insulin secretion stimulation [2] | viability decrease [3] | tube area decrease [4] | GLP1 secretion stimulation [5] | inhibition of viability [6] | viability decrease (inhibition) [7] | viability decrease (inhibition) [8] |
| --- | --- | --- | --- | --- | --- | --- | --- | --- | --- |
| CO/N=C(/C(=O)N[C@@H]1C(=O)N2C(C(=O)OCOC(=O)C(C)(C)C)=C(C)CS[C@H]12)c1csc(N)n1 | 1% (inactive) | -2% | 5.9% (inactive) | 7.7% (inactive) | -11.2% (inactive) | -21% (inactive) | 0.6% (inactive) | 15% (inactive) | -8.3% (inactive) |
| CCCCCCCCCCCCCCCC(=O)OCC(COC(=O)CCCCCCCCCCCCCCC)OC(=O)CCCCCCCCCCCCCCC | -0.4% (inactive) | -0.6% | 2.5% (inactive) | -7.6% (inactive) | -17.9% (inactive) | -5.4% (inactive) | -1.3% (inactive) | 2.7% (inactive) | -6.5% (inactive) |
| O=C(CO)[C@@H](O)[C@H](O)[C@@H](O)CO | -1.8% (inactive) | -0.9% | 3% (inactive) | -1.5% (inactive) | -29.2% (inactive) | -2.6% (inactive) | 8.2% (inactive) | 4.9% (inactive) | 3.2% (inactive) |
| NC[C@H]1O[C@H](O[C@@H]2[C@@H](O)[C@@H](O[C@H]3O[C@H](CO)[C@@H](O)[C@H](N)[C@@H]3O)[C@H](N)C[C@@H]2N)[C@H](O)[C@@H](O)[C@H]1O | -1.2% (inactive) | -0.6% | -0.8% (inactive) | -36.2% (inactive) | -10.7% (inactive) | -0.1% (inactive) | -13.3% (inactive) | -2.1% (inactive) | -23.8% (inactive) |
| CCCCN1CCCC[C@H]1C(=O)Nc1c(C)cccc1C | 0.3% (inactive) | 0.4% | 25.7% (active) | 26.6% (inactive) | -20.3% (inactive) | 2.9% (inactive) | 23.7% (inactive) | 21.1% (inactive) | 23.1% (inactive) |
| COc1cc2c(cc1OC)CN(C(=O)[C@H](C)N[C@@H](CCc1ccccc1)C(=O)O)[C@H](C(=O)O)C2 | -0.2% (inactive) | -2.5% | 0.4% (inactive) | -9.2% (inactive) | 14.8% (inactive) | -1.8% (inactive) | 7.6% (inactive) | -3.9% (inactive) | -16.7% (inactive) |
| CC(C)[C@H](N)C(=O)O | -0.1% (inactive) | 1.3% | 0.4% (inactive) | -2.3% (inactive) | -14.8% (inactive) | -4.1% (inactive) | 1.3% (inactive) | 11.9% (active) | 14.8% (inactive) |
| c1ccc(-c2nc[nH]c2-c2ccccc2)cc1 | 0.2% (inactive) | 2.7% | -1.3% (inactive) | -7.1% (inactive) | 12.1% (inactive) | 3.1% (inactive) | -17.5% (inactive) | 55% (active) | -0.05% (inactive) |
| CC[N+](CC)(CC)CCOC(=O)C(C1CCCC1)C1CCCC1 | 1.2% (inactive) | 2% | 0.5% (inactive) | 28.7% (inactive) | 8.3% (inactive) | 1.6% (inactive) | 21.8% (inactive) | -14.4% (inactive) | 4.1% (inactive) |
| CC1(C)S[C@@H]2[C@H](NC(=O)C(C(=O)Oc3ccc4c(c3)CCC4)c3ccccc3)C(=O)N2[C@H]1C(=O)O (some centres undefined) | 1% (inactive) | 0.4% | 4.4% (inactive) | -7.7% (inactive) | -2.6% (inactive) | -0.3% (inactive) | 1.5% (inactive) | 86% (active) | -6.9% (inactive) |
| NC[C@H]1O[C@H](O[C@H]2[C@H](O[C@@H]3O[C@H](CO)[C@@H](O)[C@H]3O)C(O)[C@H](N)C[C@@H]2N)[C@H](N)[C@@H](O)[C@@H]1O (some centres undefined) | 0.5% (inactive) | 2.2% | 1.4% (inactive) | -14.9% (inactive) | -12.5% (inactive) | 0.7% (inactive) | 2.3% (inactive) | 0.4% (inactive) | -14.4% (inactive) |
| CC(C)C(=O)Nc1cccc(C(F)(F)F)c1 | 1% (inactive) | 1.2% | 2.1% (inactive) | 9.3% (inactive) | -5.2% (inactive) | 4.8% (inactive) | 0.9% (inactive) | -24.6% (inactive) | -1% (inactive) |
| CCc1cc2cc(OC)c(OC)cc2c(Cc2ccccc2)n1 | 7.1% (inactive) | 3.1% | 15.8% (inactive) | 46.2% (inactive) | 18.5% (inactive) | 3.6% (inactive) | 41.3% (inactive) | -9.7% (inactive) | 25.5% (inactive) |
| COc1ccc([C@@H]2Sc3ccccc3NC(=O)[C@@H]2O)cc1 | 7.8% (inactive) | 0.6% | 2.8% (inactive) | 77.6% (active) | 57.7% (active) | 2.6% (inactive) | 96.6% (active) | 87.2% (active) | 67.4% (active) |
| COc1cc2nc(Cl)nc(N)c2cc1OC | 0.1% (inactive) | -1.5% | 2.8% (inactive) | 13.3% (inactive) | 9.3% (inactive) | 0.6% (inactive) | 22.3% (inactive) | -4.5% (inactive) | 21.8% (inactive) |
| Nc1ncnc(Nc2ccccc2)n1 | 0.5% (inactive) | 0.6% | -1.2% (inactive) | 3.65% (inactive) | -16% (inactive) | -0.9% (inactive) | 2.7% (inactive) | 51.8% (active) | 19.1% (inactive) |
